# Screening data deposited in PubChem by The Scripps Research Institute Molecular Screening Center.
# Fam108B inh – mouse Fam108B serine hydrolase inhibitors, primary screen, counter-screen for RBBP9 inhibitor project, biochemical, fluorescence polarization; recombinant Fam108B, FP-Rh probe fluorescence polarization; inhibition, % at 9.51 µM; hit rate 0.33% among 300,000; AID 1947, 2009;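 active = inhibition above the screen mean inhibition plus 3 SD, computed separately per campaign, cut at about 18% in these data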;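 also: inhibitors lower polarization as less probe binds the enzyme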
# PAD4 FP inh – human PAD4 inhibitors, primary screen, biochemical, fluorescence polarization, 1536-well format; Protein-arginine deiminase type-4 (Homo sapiens), Q9UM07; recombinant PAD4, RCA probe fluorescence polarization; inhibition, % at 6.36 µM; hit rate 0.41% among 330,000; AID 485272, 2010;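 active = percent inhibition above a cutoff equal to the mean of all tested compounds plus 3 SD, cut at about 15% in these data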;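 also: 0% = PAD4 with RCA probe and DMSO and 100% = probe without PAD4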
# TCR CD3 inh – inhibitors of human TCR-CD3 interaction, primary screen, biochemical, fluorescence, TAMRA-labeled TCR probe | T-cell receptor (TCR) | inhibition, % at 9.4 µM | hit rate 0.37% among 360,000; in the data active = inhibition above about 19%;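 also: recombinant mutant TCR 2C K166C tagged with TAMRA read by polarization; 0% = receptor in buffer alone and 100% = receptor with positive control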
# SIAE primary – human SIAE inhibitors, primary screen, biochemical, fluorescence polarization, FP-Rh probe, 1536-well HTS. inhibition, % at 9.66 µM. SIAE FP-Rh probe binding. hit rate 0.69% among 370,000. AID 1053197, 2014. Sialate O-acetylesterase (Homo sapiens), Q9HAT2;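 active = inhibition above a cutoff: mean of compounds within the control limits plus 3 SD of those, cut at about 17% in these data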;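 also: 0% = plate median of compound wells and 100% = probe without SIAE protein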
# PME-1 primary – PME-1 inhibitors via competitive probe labeling, primary screen, biochemical, fluorescence polarization, FP-Rh probe, HTS | hit rate 0.53% among 320,000 | recombinant PME-1 | inhibition, % at 5.9 µM;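 active = inhibition above the campaign mean of all compounds plus 3 SD, cut at about 26% in these data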;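 also: competitive labeling of PME-1 active site by serine hydrolase directed probe; 0% = PME-1 with DMSO and 100% = wells lacking PME-1 enzyme; inhibitors block probe labeling so polarization falls and inhibition rises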
# Target sequence (Q9Y570 whole entry, looked up): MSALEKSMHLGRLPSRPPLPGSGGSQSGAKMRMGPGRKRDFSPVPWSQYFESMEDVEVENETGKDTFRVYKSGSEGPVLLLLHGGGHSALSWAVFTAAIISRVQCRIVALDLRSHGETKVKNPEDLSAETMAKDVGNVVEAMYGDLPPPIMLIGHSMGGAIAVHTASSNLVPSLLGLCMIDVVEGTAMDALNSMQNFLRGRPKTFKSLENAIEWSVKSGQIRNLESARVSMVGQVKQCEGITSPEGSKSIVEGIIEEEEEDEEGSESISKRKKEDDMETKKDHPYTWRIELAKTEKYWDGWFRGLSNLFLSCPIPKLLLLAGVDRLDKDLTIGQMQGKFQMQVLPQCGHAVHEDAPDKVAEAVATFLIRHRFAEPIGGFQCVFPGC
# PRMT1 inh – PRMT1 methyltransferase inhibitors, primary screen, biochemical, fluorescence polarization; Protein arginine N-methyltransferase 1 (Homo sapiens), Q99873; recombinant PRMT1, activity-based probe fluorescence polarization; inhibition, % at 2.79 µM; hit rate 1.3% among 370,000; AID 652257, 2013;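 active = inhibition above about 21% made by adding two undisclosed values, limit read from the data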
# PRMT1 confirm – PRMT1 methyltransferase inhibitors, confirmation, biochemical, fluorescence polarization, triplicate. shares compounds with PRMT1 inh. recombinant His-PRMT1, activity-based probe fluorescence polarization. inhibition, % at 2.79 µM. hit rate 42% among 3,300;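 active = mean inhibition across replicates above the hit cutoff derived for the earlier primary screen, cut at about 22% in these data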
# SIAE inh conf – human SIAE inhibitors, retest, confirmation, biochemical, fluorescence polarization, FP-Rh probe, triplicate | shares compounds with SIAE primary | SIAE FP-Rh activity-based probe | inhibition, % at 9.66 µM | hit rate 13% among 2,300;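 active = mean inhibition of the replicates above the hit cutoff set in the primary screen, cut at about 17% in these data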;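 also: 0% = SIAE with DMSO and probe and 100% = probe without SIAE; inhibitors lower polarization as more probe stays unbound to SIAE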
# * = called active by the depositor; · = no result shown. A selection: hits, their analogues and other compounds. The true share with any hit is near 2.6%.
SMILES,Fam108B inh,PAD4 FP inh,TCR CD3 inh,SIAE primary,PME-1 primary,PRMT1 inh,PRMT1 confirm,SIAE inh conf
C[C@H]1CNCCN1c1ccc(N2CC[C@@H](O)C2)c(C#N)c1,·,·,-6,15,·,-1,·,·
Nc1ccc(S(=O)(=O)N2CC3CC(C2)c2cccc(=O)n2C3)cc1 (stereo not given),-4,6,6,17*,-9,2,·,5
O=[N+]([O-])c1c(Cl)c(Cl)c(Cl)c(Cl)c1Cl,·,·,-5,-2,·,-1,·,·
C1=C(c2ccccc2)CCNC1,-1,3,-1,-4,-1,-4,·,·
Cn1c(O)c(C(c2ccccn2)c2c(O)n(C)c(=S)n(C)c2=O)c(=O)n(C)c1=S,-1,-2,0,-9,-18,27*,11,·
CC(=O)O[C@H]1CC[C@@]2(C)[C@H](C1)C(=O)C[C@H]1[C@@H]3CC[C@@H]4[C@@H](CN5C[C@@H](C)CC[C@H]5[C@@]4(C)O)[C@@H]3C[C@@H]12,2,-4,10,-2,0,0,·,·
Cn1c(O)c(Cc2ccc(OCc3ccccc3)cc2)c(=O)n(C)c1=O,-1,-1,4,-3,4,-1,·,·
O=C(CCCc1ccccc1)NCCc1cnc[nH]1,2,-2,3,0,0,1,·,·
Cn1c(CN2CCN(C(=O)COc3ccccc3)CC2)nc2cc([N+](=O)[O-])ccc21,1,-3,2,151*,2,-2,·,-2
O=C(O)COc1cc(Cl)c(Cl)cc1Cl,·,·,5,0,·,-2,·,·
O=C1NC(=O)N(c2cccc(Cl)c2)C(=O)/C1=C\c1ccc(Sc2nc3ccccc3[nH]2)o1,-45,-26,-99,-370,-74,33*,42*,·
CC1=C[C@@H]2c3cccc4[nH]cc(c34)C[C@H]2N(C)C1,1,-6,13,17*,4,39*,36*,1
COc1ccc2c(c1)C13CCCC[C@@H]1C(C2)N(C)CC3 (stereo not given in full),1,-4,-6,2,2,136*,4,·
Nc1ccc(N=Nc2ccccc2)cc1,3,-2,-9,2,7,4,·,·
CCOC(=O)c1cc(CC)sc1/N=C/c1c(O)[nH]c(=S)[nH]c1=O,3,-3,-24,-34,-6,81*,8,·
CCN(CC)c1ccc(N=Cc2c(O)n(-c3ccccc3C)c(=O)[nH]c2=O)cc1,-3,11,18,12,6,28*,0,·
CCN[C@@H](C)Cc1cccc(C(F)(F)F)c1,·,-7,4,19*,·,0,·,3
COC(=O)C1C2CC[C@@H](CC1OC(=O)c1ccccc1)N2 (stereo not given in full),·,-6,·,·,·,·,·,·
Cc1cc(OCC(=O)N2CCC(C(=O)O)CC2)c2c3c(c(=O)oc2c1)CCC3,1,7,-2,-3,-1,-1,·,·
CCN(CC)c1ccc(/C=C2/C(=O)NC(=O)N(Cc3ccco3)C2=O)cc1,0,-1,-72,-87,-6,30*,3,·
CC1=NCCc2c1[nH]c1cc(O)ccc21,9,-1,7,11,1,119*,125*,·
CCOC(=O)CC(SP1(=S)OCC2(CCCCC2)CO1)C(=O)OCC (stereo not given),·,·,0,-3,·,25*,18,·
CCCOP(=O)(OCCC)C(NC(=O)c1cc(OC)c(OC)c(OC)c1)c1ccccc1 (stereo not given),-1,7,3,17*,-10,-2,·,1
S=P(c1ccccc1)(c1ccccc1)c1cnc2ccccn12,·,·,·,-5,·,-1,·,·
C(#CCN1CCCCC1)COCc1ccccc1,-4,-2,7,21*,2,0,·,1
SMILES,Fam108B inh,PAD4 FP inh,TCR CD3 inh,SIAE primary,PME-1 primary,PRMT1 inh,PRMT1 confirm,SIAE inh conf
NP(=O)(OCC(F)(F)F)Oc1ccc(Cl)cc1 (stereo not given),4,3,2,20*,28*,-1,·,12
COc1ccc(CC2c3cc(OC)c(OC)cc3CCN2C)cc1O (stereo not given),-2,1,1,2,-1,-2,·,·
COc1ccc(N2C(=O)NC(=O)/C(=C/c3ccc([N+](=O)[O-])s3)C2=O)cc1,10,-9,-56,-40,-5,19,·,·
Cc1cc(N=Nc2ccccc2C)ccc1N,-1,-5,-1,32*,8,-3,·,1
CC(C)(C)NC(=S)N1CCn2cccc2C1c1cccnc1 (stereo not given),-3,-3,1,21*,-3,-3,·,2
CC[C@@H](O)C[C@H]1CCC[C@@]2(C[C@@H]3OC(=O)/C=C/[C@@](C)(O)[C@@H](O)[C@H](C)[C@@H](O)[C@H](OC4CCC(N(C)C)C(C)O4)[C@@H](O)[C@](C)(O)CCCCC/C=C/[C@@H]4CC(C)(C)O[C@@]4(O)C[C@H](O2)[C@H]3C)O1 (stereo not given in full),·,·,-1,1,·,-3,·,·
CC(C)N1C(=O)/C(=C/C=C/c2ccco2)C(=O)N(Cc2ccco2)C1=O,-1,-17,-43,-17,-16,29*,16,·
COc1ccc2c3c1OC1C(O)C=CC4C(C2)[N+](C)(C)CCC341 (stereo not given),2,-1,7,4,-1,-1,·,·
NC(Cc1ccccc1)[P+](=O)O (stereo not given),·,·,·,1,·,3,·,·
COOCC1(C(=O)OC)C[C@H](c2ccc(OC)cc2)N(Cc2ccccc2OC)[C@@H]1c1ccccc1C (stereo not given in full),·,·,1,-2,·,-3,·,·
COc1ccc2c(c1)c(C(=O)CN1CCC3(CC1)OCCO3)c(C)n2Cc1ccccc1,3,2,4,68*,-1,1,·,-2
C=C1[C@H]2CC[C@H]3[C@]4(C)C[C@H](O[C@H]5O[C@H](CO)[C@@H](OS(=O)(=O)O)[C@H](OS(=O)(=O)O)[C@H]5OC(=O)CC(C)C)C[C@@H](C(=O)O)[C@H]4CC[C@]3(C2)[C@H]1O,-5,-1,3,-1,-2,-6,·,·
COc1ccc2[nH]c(C)c(CCNCc3cccnc3)c2c1,·,0,-8,22*,2,120*,3,4
COC(=O)C1=C(c2cccc(C#N)c2)C[C@@H]2CC[C@H]1N2C(=O)NCc1ccco1,·,0,-6,5,5,-2,·,·
